Compound activity (PubChem BioAssay)
In the library only some 9.3% were active in any assay of this set; here they are far more common.
FLuc counter = qHTS profiling assay for firefly luciferase inhibitor/activator using purifed enzyme and Km concentrations of substrates (counterscreen for miR-21 project) | Luciferin 4-monooxygenase (Photinus pyralis), P08659 | purified FLuc, Km substrates, luminescence inhibition | Potency, µM (titrated, usually from 57.5 µM), for the others: top-dose activity change, negative = inhibition, most hits filed as inhibitors | 360,000 tested, 6.9% active;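 note: plate controls were vehicle for no effect and reference inhibitor for full effect; nearly all actives have a fitted effect of over 55% in size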
Target sequence (P08659 whole entry, looked up): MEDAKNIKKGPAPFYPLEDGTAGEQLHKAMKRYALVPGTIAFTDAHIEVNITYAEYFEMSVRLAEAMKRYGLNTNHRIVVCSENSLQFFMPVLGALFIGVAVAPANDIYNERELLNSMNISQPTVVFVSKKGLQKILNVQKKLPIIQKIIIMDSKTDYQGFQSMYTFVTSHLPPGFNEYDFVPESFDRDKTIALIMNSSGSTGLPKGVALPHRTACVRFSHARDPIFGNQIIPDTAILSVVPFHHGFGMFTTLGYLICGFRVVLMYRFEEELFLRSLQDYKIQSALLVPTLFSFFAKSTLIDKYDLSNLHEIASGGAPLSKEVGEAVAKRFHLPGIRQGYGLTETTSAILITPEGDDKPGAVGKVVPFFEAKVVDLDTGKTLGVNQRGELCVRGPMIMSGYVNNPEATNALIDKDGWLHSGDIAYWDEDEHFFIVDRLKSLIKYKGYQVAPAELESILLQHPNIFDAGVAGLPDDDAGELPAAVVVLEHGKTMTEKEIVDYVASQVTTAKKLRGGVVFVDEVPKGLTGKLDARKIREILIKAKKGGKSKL
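Purified P. pyralis luciferase (10nM final) with 10uM D-luciferin and 10uM ATP (Km levels) in 50mM Tris acetate pH 7.5, 10mM Mg acetate, 0.01% Tween-20, 0.05% BSA; qHTS 6-point titration, ~60 µM downward; luminescence read.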
Rab9 prom act = qHTS Assay for Rab9 Promoter Activators. Huh7 Rab9 promoter-luciferase reporter, luminescence, 24 h. Potency, µM (series often up to 9.22 µM), without a hit: at the highest dose activation, negative = inhibition, usual class: activators. 320,000 tested, 2.8% active; note: % of control where 0% means no effect; nearly all actives have a fitted effect of over 60% in size
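Promoter activation is measured as luciferase luminescence in Huh7 cells stably transfected with a Rab9 promoter–luciferase construct, following 24 h compound exposure at 37 °C and 10 min reagent incubation at ambient temperature.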
ELG1 repair inh = qHTS screen for small molecules that inhibit ELG1-dependent DNA repair in human embryonic kidney (HEK293T) cells expressing luciferase-tagged ELG1; HEK293T ELG1-luciferase reporter, luminescence, 16 h; DNA damage induced by 5-fluorouridine; Potency, µM (doses to about 46.1 µM), for inactives: top-dose activity change, negative = inhibition, most hits filed as inhibitors; 330,000 tested, 2.3% active; AID 504467, 2011; note: % is set by controls: 0 for no effect and ±100 for the full control effect; nearly all actives have a fitted effect of over 55% in size
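Overnight (16 hr) co-exposure of 2,000 cells/well to 5-fluorouridine and compound at 37 °C preceded detection. Luciferase was quantified via ONE-Glo luminescence; loss of signal denotes inhibition.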
SMN2 splice enh = qHTS Assay for Enhancers of SMN2 Splice Variant Expression | Potency, µM (series often up to 46.1 µM), without a hit: at the highest dose activity change, positive = activation, hits mostly activators | HEK293 SMN2-luciferase splicing reporter, luminescence, 30-36 h | 210,000 tested, 2.8% active; note: % of control where 0% means no effect; nearly all actives have a fitted effect of over 55% in size
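HEK293 cells carry an SMN2 […]–luciferase reporter in which exon 7 inclusion puts luciferase in frame. Cells were plated 10-12 h before compound addition, then incubated 30-36 h at 37C. ONE-Glo luminescence was read; sodium butyrate at 4.5 mM final served as control.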
NPC1 promoter act = qHTS Assay for NPC1 Promoter Activators; Huh7 NPC1 promoter luciferase reporter, 24 h; Potency, µM (doses to about 9.22 µM), for the others: top-dose activation, usual class: activators; AID 485313, 2010; 320,000 tested, 2.4% active; note: % of control where 0% means no effect; nearly all actives have a fitted effect of over 60% in size
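In 1536-well qHTS, Huh7 cells harboring an NPC1 promoter–luciferase construct received compound for 24 h; activation was quantified by luminescence following luciferase reagent addition.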
ELG1 genotoxic = qHTS screen for small molecules that induce genotoxicity in human embryonic kidney (HEK293T) cells expressing luciferase-tagged ELG1 | HEK293T ELG1-luciferase reporter, luminescence, 16 h | 330,000 tested, 1.3% active | Potency, µM (top dose mostly 46 µM), for inactives: at the top dose activity change, positive = activation, actives largely listed as activators | AID 504466, 2011; note: % of control where 0% means no effect; nearly all actives have a fitted effect of over 60% in size
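Cells (2,000/well) expressing the ELG1-luciferase fusion are dosed by pin tool and kept 16 hr at 37 °C, 5% CO2. Signal comes from ONE-Glo luciferase reagent after 30 min at room temperature.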
An asterisk follows results filed as active; u = inconclusive; x = no result given; [ ] = remark or other dose. Calls come from the whole dose curve; as a rule, active = well fitted curve in the direction sought with a large enough effect; inconclusive = small, poorly fitted or top-dose-only effect, or another doubt; inactive = no such curve, though single readings can be large; an effect the other way counts as inactive or inconclusive. Potency is the fitted concentration of half-maximal effect.

SMILES	FLuc counter	Rab9 prom act	ELG1 repair inh	SMN2 splice enh	NPC1 promoter act	ELG1 genotoxic
Cc1ccc2nc(-c3ccc(O)cc3)oc2c1	0.95µM*	u	u	x	2.5µM*	u
CCOc1ccc(/C=C2/SC(=O)NC2=S)cc1	17µM*	u	u	u	25%	7%
Cc1csc(SCC(=O)N(C)C2CCS(=O)(=O)C2)n1 (configuration not stated)	6%	-1%	20%	x	-11%	-1%
Cc1ccc(S(=O)(=O)N2CCOCC2)cc1NC(=O)CSc1ncccn1	-2%	-2%	23%	x	-3%	2%
CCc1cc2c(COC(=O)CCNS(=O)(=O)c3cccc(C(F)(F)F)c3)cc(=O)oc2cc1O	2%	-3%	u	x	-1%	0%
Cc1cc(C)c(S(=O)(=O)C(C)C)c(=O)[nH]1	-2%	-2%	-10%	10%	-6%	4%
CS/C(N)=N/C(=S)Nc1cccc(Cl)c1	19µM*	u	u	x	u	9%
CCOc1cc(C(=O)OCC(=O)c2cc(C)n(CC3CCCO3)c2C)ccc1OCC(=O)N1CCOCC1 (configuration not stated)	u	19%	-4%	x	12%	3%
CCCOc1ccccc1NC(=O)Nc1ccccc1Cl	0%	2.8µM*	u	-6%	3.5µM*	-6%
Oc1ccc(-c2cccc(-c3ccc(O)cc3)n2)cc1	17µM*	27%	u	u	-3%	11%
CCn1c2ccccc2c2cc(NC(=O)N3CCOCC3)ccc21	3%[2.3 µM]	3.5µM*	1%	u	u	u
COc1ccc(C2=NS(=O)(=O)N(C)C(C(=O)NCc3ccccc3)=C2)cc1OC	-19%	6%	u	x	-1%	-6%
O=C(NC1CCCCC1)C(c1ccccn1)N(C(=O)c1csnn1)c1ccccc1 (configuration not stated)	1%	1%	7%	x	2%	0%
Cc1ccc(Nc2nc(-c3sc(C)nc3C)cs2)cc1	12µM*	0%	-26%	x	-18%	18%
COc1ccc(-c2nn(-c3ccccc3)cc2/C=N/Nc2ccc3ccccc3n2)cc1OC	11µM*	-19%	12µM*	-66%	-5%	-9%
COc1ccc(-c2csc(NC(=O)c3cc(C)oc3C)n2)cc1OC	19µM*	8%	18µM*	x	-3%	-26%
COC(=O)c1cc(NC(=O)/C=C/c2ccc3c(c2)OCO3)cc(C(=O)OC)c1	0%	-2%	u	u	-2%	4%
CC(NC(=O)c1ccc2c(c1)sc1nc(-c3ccc(F)cc3)cn12)C12CC3CC(CC(C3)C1)C2 (configuration not stated)	-3%	x	x	x	x	x
O=C(c1cc2nc(-c3ccco3)cc(C(F)(F)F)n2n1)N1CCN(c2ccccc2)CC1	0%	-7%	u	3%	0%	-21%
CCCc1nnc(SCC(=O)NC2CC2)n1CC	1%	-3%	10%	x	2%	4%
Cc1ccc(S(=O)(=O)CCC(=O)OCC(=O)N2c3ccccc3NC(=O)C2(C)C)cc1	0%	-2%	-10%	x	-7%	-3%
CCOC(=O)Cc1csc(NC(=O)COc2ccc3c(c2)CCC3)n1	12µM*	0%	7%	x	-1%	4%
Cc1ccc(OCC(=O)Nc2nnc(SCc3cc(=O)n4cc(C)ccc4n3)s2)cc1	-14%	x	x	x	x	x
CCOc1ccccc1NC(=O)CSc1nc2[nH]ncc2c(=O)[nH]1	6%	-2%	11%	x	4%	4%
COC(=O)c1c(-c2ccccc2OC)sc2ccccc12	-10%	-4%	-18%	x	0%	-1%
SMILES	FLuc counter	Rab9 prom act	ELG1 repair inh	SMN2 splice enh	NPC1 promoter act	ELG1 genotoxic
Nc1nc(CCl)nc(Nc2cccc3ccccc23)n1	4%	-49%	u	x	-38%	-10%
O=C(Nc1ccc(OCC(=O)N2CCOCC2)cc1)c1ccccc1F	4.8µM*	27%	u	x	22%	20%
N#C/C(=C\c1ccccc1O)C(=O)Nc1cccnc1	3µM*	1.6µM*	u	x	2.8µM*	u
Cc1nc2cc3nc(C)sc3cc2s1	12µM*	4µM*	u	u	u	u
O=C(CCCN1C(=O)c2cccnc2Oc2ccc(Cl)cc21)N1CCCCC1	-3%	1%	16%	x	0%	4%
C/C(=N/NC(=O)c1ccc(C)s1)c1cccnc1	19µM*	u	u	x	26%	u
Cc1ccc(NC(=O)Nc2ccc3c(c2)nc(C)n3C)cc1	3µM*	0.5µM*	u	x	1.4µM*	u
COc1ccc(-c2cc(-c3nnc(COC(=O)c4ccc(O)cc4)o3)c3ccccc3n2)cc1OC	u	-10%	u	-25%	-5%	-13%
Brc1ccc2oc(-c3ccn[nH]3)cc2c1	3µM*	2.5µM*	u	x	2.2µM*	u
COc1ccc(-c2c(C)c3ccc(O)cc3oc2=O)cc1	15µM*	14%	u	x	u	13%[9.26 µM]
CC(C)Oc1ccc(C(=O)Nc2ccc(C(F)(F)F)n(C)c2=O)cc1	19µM*	10%	u	-2%	2%	3%
